Tau fibril FP = blocks human tau fibril formation measured by polarization; AID 1468; P10636; 280,000 tested, 0.39% active; Potency, µM (highest dose often 57.7 µM), for inactives: at the highest dose activity, negative = inhibition, most hits filed as inhibitors; K18 P301L tau heparin fibrillization, Alexa594 FP, 6 h; note: nearly all actives have a fitted effect of over 55% in size
Target sequence (P10636 561-689 P618L limits assumed): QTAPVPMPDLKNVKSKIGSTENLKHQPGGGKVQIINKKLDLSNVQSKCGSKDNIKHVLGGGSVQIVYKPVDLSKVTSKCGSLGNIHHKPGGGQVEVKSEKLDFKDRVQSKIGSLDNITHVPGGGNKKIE
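Human tau K18 […] P301L fragment, 15 uM unlabeled plus 0.24 uM Alexa 594-labeled tau (final), with compound and 20 uM heparin in 100 mM sodium acetate pH 7; 6 hr at 37 C, then Alexa 594 FP read.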
Tau fluor counter = counter-screen for tau fibril formation inhibitors. 280,000 tested, 0.93% active. Potency, µM (series often up to 57.7 µM), for inactives: top-dose activity change, negative = decrease. tau K18 P301L Alexa594 fluorescence, heparin fibrillization; note: nearly all actives have a fitted effect of over 55% in size
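Human K18 P301L tau (15 uM unlabeled plus 0.24 uM Alexa 594-labeled, final) in 100 mM sodium acetate pH 7 was mixed with compound and 20 uM heparin and incubated 6 hr at 37 C.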
Tau fibril ThT = tau fibrillization inhibition (ThT binding) | P10636 | 270,000 tested, 2.1% active | Potency, µM (highest dose often 57.4 µM), without a hit: at the highest dose activity, negative = inhibition, hits mostly inhibitors | recombinant tau K18 P301L, heparin-induced fibrillization, ThT fluorescence; note: nearly all actives have a fitted effect of over 55% in size
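Using a mix of unlabeled (15 uM) and Alexa 594-labeled (0.24 uM) tau K18 P301L, heparin-triggered fibrillization over 6 hr at 37 C was scored by ThT fluorescence.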
RGS12 GoLoco inh = inhibitors of human Gai1-RGS12 GoLoco interaction (red fluorophore) | P63096 | Gai1:RGS12 GoLoco peptide FP, rhodamine, 10 min | Potency, µM (titrated, usually from 61.6 µM), without a hit: top-dose activity, negative = inhibition, hits mostly inhibitors | 230,000 tested, 0.44% active; active = well fitted inhibition curve with a large enough effect, not every such curve was filed as active; inactive = no such curve, though single readings can be large or run the other way; note: nearly all actives have a fitted effect of over 30% in size
Target sequence (P63096 whole entry, looked up): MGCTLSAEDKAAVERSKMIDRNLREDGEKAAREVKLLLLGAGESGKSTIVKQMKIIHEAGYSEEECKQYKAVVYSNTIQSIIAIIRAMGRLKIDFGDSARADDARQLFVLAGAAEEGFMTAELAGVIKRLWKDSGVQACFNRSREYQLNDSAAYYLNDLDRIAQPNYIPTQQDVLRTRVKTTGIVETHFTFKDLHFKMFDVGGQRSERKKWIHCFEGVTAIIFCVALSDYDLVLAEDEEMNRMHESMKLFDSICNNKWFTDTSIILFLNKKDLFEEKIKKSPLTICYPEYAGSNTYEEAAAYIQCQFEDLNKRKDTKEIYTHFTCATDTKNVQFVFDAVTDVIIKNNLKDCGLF
TRb-SRC2 inh = TRbeta-SRC2 interaction inhibition | 280,000 tested, 0.065% active | Potency, µM (highest dose often 106 µM), without a hit: at the highest dose activity change, negative = inhibition, most hits filed as inhibitors | TRbeta-SRC2 peptide binding, fluorescence polarization; receptor liganded with 1 µM T3;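 note: plate controls were bound peptide for no effect and peptide without receptor for full effect; nearly all actives have a fitted effect of over 50% in size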
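Decrease in fluorescence polarization of 20 nM Texas Red SRC2 coactivator peptide flagged inhibition of its binding to 0.6 uM TRb LBD; 1 uM T3 included, incubation 5 hr, ex 555/em 632 nm.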
TexasRed fluor = Texas Red fluorescence interference in TRb-SRC2 counter-screen. TRb/SRC2 Texas Red total fluorescence interference. 280,000 tested, 0.29% active. Potency, µM (titrated, usually from 106 µM), for inactives: top-dose fluorescence change, negative = quenching; active = well fitted curve in either direction with a large enough effect; inconclusive = small, poorly fitted or top-dose-only effect
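Human TRb ligand-binding domain at 0.6 uM with 20 nM Texas Red SRC2 peptide in Tris buffer containing 1 uM T3 and 5% DMSO, incubated with compound 5 h at ambient temperature. Total fluorescence (555/632 nm) calculated as parallel + 2 × perpendicular.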
* marks the source's active call; other numbers are inactive results; ? = inconclusive; nt = no result shown; ! = not active in a repeat; [ ] = another dose, or the depositor's remark. Compounds with a hit are over-represented: about 3.2% of the library has one in this group of screens. Unless noted, calls come from the whole dose curve; as a rule, active = well fitted curve in the direction sought with a large enough effect; inconclusive = small, poorly fitted or top-dose-only effect, or another doubt; inactive = no such curve, though single readings can be large; an effect the other way counts as inactive or inconclusive. Unless noted, % is set by controls: 0 for no effect and ±100 for the full control effect; potency is the fitted concentration of half-maximal effect.

SMILES	Tau fibril FP	Tau fluor counter	Tau fibril ThT	RGS12 GoLoco inh	TRb-SRC2 inh	TexasRed fluor
COc1cc2c(cc1OC)[C@]13CC[N@+]4(C)CC5=CCO[C@H]6CC(=O)N2[C@@H]1C6[C@@H]5C[C@]34O (stereo partly specified)	nt	nt	nt	7%[14.2 µM]	nt	nt
O=C(O)C1Sc2[nH]c(=O)sc2C2c3cc(Cl)ccc3OC(=O)C12 (stereo unspecified)	-14%	?	22µM*	36%	-1%	1%
C[C@@H]1NCCc2cc(O)c(O)cc21	nt	nt	nt	3.5µM*	-5%[53 µM]	-1%[53 µM]
O=C(NCCSc1c(-c2ccccc2)[nH]c2ccccc12)c1ccc(S(=O)(=O)N2CCOCC2)cc1	?	6.3µM*[quencher]	-9%	nt	-1%	-2%
C/C=C1/C[N@@+]2(C)CC[C@]34C(=C(C=O)[C@H]1C[C@H]32)Nc1ccccc14	-2%	3%	-2%	6.3µM*	-4%	-2%
c1ccc(SSc2ccccc2)cc1	13µM*	-19%	25µM*	8%	-3%	1%
Nc1nc(N)nc(Cl)n1	nt	nt	nt	nt	1%[201 µM]	3%[201 µM]
N#CC(C#N)=NNc1ccc(OC(F)(F)F)cc1	?	?	7.9µM*	3%	-7%	-6%
CCCCC(CC)C(=O)Cl (stereo unspecified)	nt	nt	nt	nt	-1%[201 µM]	-4%[201 µM]
CC(C)(C)OOC(C)(C)CCC(C)(C)OOC(C)(C)C	nt	nt	nt	nt	6%[201 µM]	-4%[201 µM]
CN1C(=O)C(Cc2c[nH]c3ccccc23)C(=O)N(C)C1=O	?	-28%	22µM*	-83%	-2%	-7%
CCCCCOc1ccc(C)cc1CN(CCCl)CCCl	1%	-11%	?	9%	32µM*	-1%
CC1CC2CCC(O2)C(C)C(=O)OC(C)CC2CCC(O2)C(C)C(=O)OC(C)CC2CCC(O2)C(C)C(=O)OC(C)CC2CCC(O2)C(C)C(=O)O1 (stereo unspecified)	nt	nt	nt	nt	9%	1%
CCCCCCCCCCCCN(C)C	nt	nt	nt	nt	6%[201 µM]	1%[201 µM]
O=C1NC(=O)N(c2ccccc2)C(=O)/C1=C\c1ccc([N+](=O)[O-])s1	?	?	nt	101%	9%	-3%
CNC(=O)Oc1ccc(-c2cn3cc(Cl)ccc3n2)cc1	-3%	-9%	1%	-1%	2%	-3%
COc1ccc2c(c1)/C(=C/c1cnc[nH]1)C(=O)N2	8%	-18%	14µM*	-10%	-4%	-8%
Cn1cccc1/C=C1/C(=O)NC(=O)N(Cc2ccc(F)cc2)C1=O	nt	nt	nt	47%	-9%	-8%
O=[N+]([O-])c1ccc(Sc2nc3ccccc3o2)c([N+](=O)[O-])c1	?	8.9µM*[quencher]	14µM*	-10%	-5%	-6%
Brc1ccccc1	4%	2%	-1%	11%	7%[201 µM]	3%[201 µM]
CC[C@]1(O)CC(O[C@@H]2CC(N(C)C)C(O)C(C)O2)c2c(cc3c(c2O)C(=O)c2c(O)cccc2C3=O)C1C(=O)OC (stereo partly specified)	4%	?	8.9µM*	1%	-12%	6%
CC1=C(O)C(=O)[C@H]2O[C@@H]2C1=O	4µM*	?	2µM*	-6%	-2%	-4%
Cc1ccc(OCC(=O)N2CCN(CCc3ccncc3)CC2)cc1	2%	-1%	-6%	nt	-1%	-11%
CCC(C)(C)c1ccc(O)cc1	nt	nt	nt	8.9µM*!	0%[201 µM]	-3%[201 µM]
CC(C)NC(=O)N1CC(=O)N(c2cc(Cl)cc(Cl)c2)C1=O	nt	nt	nt	nt	4%[201 µM]	0%[201 µM]
SMILES	Tau fibril FP	Tau fluor counter	Tau fibril ThT	RGS12 GoLoco inh	TRb-SRC2 inh	TexasRed fluor
COc1cc2c(cc1O)-c1c(O)c(OC)cc3c1[C@H](C2)N(C)CC3	?	?	28µM*	-13%	-6%	-4%
Cc1cc(C=C2C(=O)N(C)C(=S)N(C)C2=O)c(C)n1C1CCCC1	?	?	25µM*	68%	0%	5%
CCOP(=O)(OCC)SCSCC	nt	nt	nt	nt	-1%[201 µM]	0%[201 µM]
Cc1ccccc1C(=O)Nc1cccc(OC(C)C)c1	nt	nt	nt	nt	-5%[201 µM]	-3%[201 µM]
CNC(=O)/C=C(\C)OP(=O)(OC)OC	nt	nt	nt	nt	-4%[201 µM]	1%[201 µM]
CCC[CH2][Sn]1([CH2]CCC)[O]C(=O)C=CC(=O)[O]1	nt	nt	nt	nt	-8%[201 µM]	-4%[201 µM]
O=C(Nc1ccc(Br)cc1)c1cc(Br)cc(Br)c1O	13%	?	13µM*	9%	21%	-18%
CCOC(=O)Nc1cccc(OC(=O)Nc2ccccc2)c1	nt	nt	nt	nt	-2%[201 µM]	-2%[201 µM]
COc1cc(/C=N/NP(=S)(c2ccccc2)c2ccccc2)ccc1O	11%	14µM*[quencher]	?	5%	4%	0%
COc1ccc(/C=N/N=C(/N)N[N+](=O)[O-])c(OC)c1	?	-17%	-15%	7%	-9%	-7%
CCN(CC)S(=O)(=O)c1cccc(N=Nc2c(O)n(CC)c(=S)n(CC)c2=O)c1	9%	?	16µM*	-4%	10%	-1%
COC(=O)/C=C(\C)OP(=O)(OC)OC	nt	nt	nt	nt	-3%[201 µM]	-1%[201 µM]
C=C1CC[C@H](O)C/C1=C/C=C1\CCC[C@]2(C)[C@@H]([C@H](C)CCCC(C)C)CC[C@@H]12	?	-22%	22µM*	-4%	-14%	3%
N#CC(=Cc1ccc(O)c(O)c1)C(N)=S	?	-22%	?	28%	0%	-8%
CC(C)Oc1ccc(Cc2c(O)[nH]c(=O)[nH]c2=O)cc1	?	-9%	?	5%	-7%	-1%

Bioassay records (PubChem)
